Sfp PPTase inh: inhibitors of Bacillus subtilis Sfp phosphopantetheinyl transferase; 310,000 tested, 3.5% active; AID 1490; Q9F4F7; Biochemical Sfp PPTase activity, qHTS; Potency, µM, for the others: largest response in the series, negative = inhibition, usual class: inhibitors;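 note: the enzyme is Sfp with the accession as filed and its product quenches rhodamine fluorescence; 0% = enzyme reaction without inhibitor and -100% = no enzyme wells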
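Step 1, compound plus 15 nM Sfp-PPTase, 15 min, room temperature. Step 2, add rhodamine-CoA (5 uM) and BHQ-2-YbbR (12.5 uM). Step 3, read 525/598 nm fluorescence at 0 and 30 min.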
BAZ2B inh: inhibitors of human BAZ2B bromodomain; Q9UIF8; AlphaScreen BAZ2B-H3K14Ac peptide displacement; Potency, µM (titrated, usually from 114 µM), inactives show at the highest dose activity change, negative = inhibition, hits mostly inhibitors; 360,000 tested, 4.4% active; note: % is set by controls: 0 for no effect and ±100 for the full control effect; nearly all actives have a fitted effect of over 60% in size
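AlphaScreen displacement: compounds (up to 110uM) incubated 30 min at room temperature with a preformed 50 nM BAZ2B/50 nM biotinylated H3K14Ac peptide complex in PBS pH 7.4 with Tween-20. Donor and acceptor beads at 10 ug/mL final added, 20 min light-protected before reading.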
JMJD2A Tudor inh: JMJD2A Tudor domain (human) inhibition; O75164; AlphaScreen JMJD2A-Tudor / H3K4me3 peptide binding; Potency, µM (top dose mostly 114 µM), without a hit: at the highest dose activity change, negative = inhibition, usual class: inhibitors; 390,000 tested, 4.4% active; note: % is set by controls: 0 for no effect and ±100 for the full control effect; nearly all actives have a fitted effect of over 50% in size
HP1b chromo inh: blocks HP1-beta chromodomain binding to methylated histone tails | P83916 | AlphaScreen HP1-beta / biotin-H3K9me3 peptide binding | Potency, µM (highest dose often 114 µM), without a hit: top-dose activity change, negative = inhibition, usual class: inhibitors | 390,000 tested, 0.56% active; note: nearly all actives have a fitted effect of over 70% in size
Target sequence (P83916 whole entry, looked up): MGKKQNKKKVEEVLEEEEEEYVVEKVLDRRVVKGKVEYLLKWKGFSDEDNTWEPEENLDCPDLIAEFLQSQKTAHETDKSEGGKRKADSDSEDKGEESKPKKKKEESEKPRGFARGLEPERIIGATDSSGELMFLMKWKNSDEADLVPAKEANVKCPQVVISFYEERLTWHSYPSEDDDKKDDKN
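HP1-beta protein (50 nM final) preincubated 30 min at room temperature with biotinylated H3(1-18)K9me3 peptide (50 nM) in PBS pH 7.4, 0.01% Tween-20, then compound added for 30 min. AlphaScreen streptavidin donor/nickel chelate acceptor beads (10 ug/mL final), 30 min dark, luminescence read.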
G9a block: inhibitors of human histone lysine methyltransferase G9a; G9a H3K9 monomethylation, AlphaScreen, 2 h; Q96KQ7; Potency, µM (doses to about 102 µM), for the others: at the highest dose activity, negative = inhibition, usual class: inhibitors; 350,000 tested, 8.8% active; note: % is set by controls: 0 for no effect and ±100 for the full control effect; nearly all actives have a fitted effect of over 75% in size
Target sequence (Q96KQ7 913-1193 limits assumed): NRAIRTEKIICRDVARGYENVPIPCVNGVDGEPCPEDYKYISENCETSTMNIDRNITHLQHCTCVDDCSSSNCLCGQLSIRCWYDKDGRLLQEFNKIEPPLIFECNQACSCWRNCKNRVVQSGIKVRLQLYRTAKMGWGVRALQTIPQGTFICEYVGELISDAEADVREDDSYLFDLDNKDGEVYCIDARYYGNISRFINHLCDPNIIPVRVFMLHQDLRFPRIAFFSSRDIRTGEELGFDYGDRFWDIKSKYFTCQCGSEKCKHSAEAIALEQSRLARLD
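AlphaScreen read-out: biotin-H3K9 peptide (500 nM) methylation by 20 nM enzyme with 20 uM SAM, 2 h at room temperature after 15 min compound preincubation; anti-monomethyl H3K9 antibody plus donor/acceptor beads, 10 min dark.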
L3MBTL1 inh: inhibitors of human L3MBTL1; 230,000 tested, 0.66% active; AlphaScreen L3MBTL1–H3K9me1 peptide binding; Potency, µM (titrated, usually from 57.1 µM), for inactives: at the highest dose activity, negative = inhibition, actives largely listed as inhibitors; note: % is set by controls: 0 for no effect and ±100 for the full control effect; nearly all actives have a fitted effect of over 60% in size
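Displacement of a biotinylated histone H3(1-15) peptide monomethylated at Lys9 (75 nM) from L3MBTL1 (50 nM) was measured by AlphaScreen after a 30 min room-temperature compound incubation; cefsulodin titration served as intraplate control.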
* marks the source's active call; other numbers are inactive results; ? = inconclusive; / = no result shown; [ ] = remark or other dose. Shown are actives, neighbours in structure and some others; about 12% of the full set was active somewhere. Calls come from the whole dose curve; as a rule, active = well fitted curve in the direction sought with a large enough effect; inconclusive = small, poorly fitted or top-dose-only effect, or another doubt; inactive = no such curve, though single readings can be large; an effect the other way counts as inactive or inconclusive. Potency is the fitted concentration of half-maximal effect.

SMILES	Sfp PPTase inh	BAZ2B inh	JMJD2A Tudor inh	HP1b chromo inh	G9a block	L3MBTL1 inh
Cc1cccc(CSCc2ccc(C(=O)NCCc3ccccc3)o2)c1	/	34%	7%	45%	14%[59 µM]	/
Cc1ccc(OCc2nn3c(-c4ccco4)nnc3s2)cc1	6%	7%	-8%	32%	11%	-3%
O=C(N/N=C/c1ccc(OC(F)F)cc1OC(F)F)NC1CCCCC1	-15%	-14%	-10%	35%	1%	-1%
O=C(COC(=O)Cc1ccc(S(=O)(=O)N2CCCCC2)s1)Nc1ccc2c(c1)OCO2	8%	/	-27%	3%	22µM*	-6%
O=C(NCC1CCCO1)C1CCCN1C(=O)Nc1ccc(Cl)c(Cl)c1 (stereo unspecified)	10%	-10%	-11%	30%	-9%	3%
Cc1ccc(C(=O)Nc2cccnc2)cc1S(=O)(=O)N1CCOCC1	10%	3%	-18%	20%	-9%	/
O=C(CN1CCN(S(=O)(=O)c2ccc(F)c(Cl)c2)CC1)N1CCNC1=O	/	-6%	40µM*	21%	0%[59 µM]	6%
c1ccc(OCc2nn3c(-c4ccccn4)nnc3s2)cc1	7%	-4%	-16%	20%	?	-8%
COCCN(C(=O)c1ccc(N2CCCC2=O)cc1)c1c(N)n(Cc2ccccc2)c(=O)[nH]c1=O	/	6%	-12%	35%	7.9µM*	0%
CCN1CCN(C(=S)NC(=O)c2cccs2)CC1	-24%	?	8.9µM*	-17%	50µM*	/
O=C(Nc1ccc2oc(-c3ccccc3)nc2c1)c1ccco1	0%	5%	0%	14%	13%[59 µM]	-16%
CCOc1ccccc1C(=O)Oc1c(Sc2ccccc2)c(C)nn1C(C)(C)C	/	8%	-2%	57%	-1%[59 µM]	/
Cc1cc(-c2ccccc2)nc2cc(C(=O)NCc3ccco3)nn12	?	50µM*	?	-2%	50µM*	/
O=C1OC(C(=O)Nc2ccccc2)Cc2ccccc21 (stereo unspecified)	15%	-22%	-6%	38%	5%	13%
CC(C)OC(=O)c1cc2c(ccn2C)n1CC(=O)N(Cc1ccccc1)c1ccc(F)cc1	-23%	40µM*	18µM*	?	28µM*	-16%
COc1ccc(/C=C/CN2CCN(Cc3ccc(F)cc3)C(CCO)C2)cc1 (stereo unspecified)	12%	-12%	-20%	25%	/	-7%
O=C(CNc1ccccc1N1CCCC1=O)Nc1cc(C(F)(F)F)ccc1-n1cncn1	/	-1%	0%	22%	-29%	2%
CC1CCCN(C(=O)C(C)Nc2cc(Cl)ccc2N2CCOCC2)C1 (stereo unspecified)	2%	?	?	2%	40µM*	/
CC(O)[C@@H](NC(=O)C1CCC(CNC(=O)[C@H](Cc2ccccc2)NC(=O)OC(C)(C)C)CC1)C(=O)O (stereo partly specified)	2%	-18%	-12%	31%	8%	/
O=C(CN1CCCc2ccccc21)NC(=O)NC1CCCCC1	?	?	32µM*	?	71µM*	?
O=C(NCC(=O)N(Cc1ccccc1)C(C(=O)NC1CCCC1)c1ccco1)c1ccco1 (stereo unspecified)	18%	-23%	-12%	9%	11%[59 µM]	/
CC(C)(C)C(=O)NC1CCN(CC(=O)Nc2ccc3c(c2)OCO3)CC1	13%	-12%	-1%	11%	6%	/
CCOc1ccc(C2c3[nH]c4ccccc4c3C[C@H]3C(=O)N(C4CCN(Cc5ccccc5)CC4)CC(=O)N23)cc1OC (stereo partly specified)	-8%	?	?	13%	?	/
CC(=O)c1ccccc1OCC(=O)Nc1cccc(S(=O)(=O)N2CCCC2)c1	/	0%	-4%	33%	-2%[12.7 µM]	4%
Cc1sc(NC(=O)C2CCCC2)c(C#N)c1C	?	-1%	-19%	?	7.1µM*	-7%
SMILES	Sfp PPTase inh	BAZ2B inh	JMJD2A Tudor inh	HP1b chromo inh	G9a block	L3MBTL1 inh
Cc1ccc2[nH]c(=O)c(C(c3nnnn3Cc3ccccc3)N3CCc4ccccc43)cc2c1 (stereo unspecified)	20µM*	?	?	-3%	28µM*	/
CCN1C(=S)SC(=O)C1=C1C=C(C)N(Cc2ccco2)C(C)=C1	14µM*	?	-34%	-44%	?	-2%
CCS(=O)(=O)n1nc(C(=O)N2CCOCC2)nc1N	8%	?	89µM*	25%	?	6%
COc1ccccc1NC(=O)c1sc2nc(-c3ccco3)ccc2c1N	-23%	-6%	20%[57.1 µM]	54%	2.5µM*	/
CC1CCCC(C)N1C(=S)NCc1ccco1 (stereo unspecified)	35µM*	-4%	-1%	3%	?	13%
O=c1[nH]c(CN2CCN(c3ccccc3Cl)CC2)nc2ccsc12	12%	-33%	-22%	57%	?	1%
Cc1ccc2nc(NC(=O)C3CCN(S(=O)(=O)c4cccc5nsnc45)CC3)sc2c1	16%	?	-33%	12%	1%[59 µM]	-17%
COC(=O)c1c(-c2cccs2)csc1NC(=O)c1ccc(C(C)(C)C)cc1	/	-11%	?	-13%	1.8µM*	/
COc1cc(C(=O)c2nccc3cc(OC)c(OC)cc23)c([N+](=O)[O-])cc1OC	11%	?	?	7%	45µM*	-4%
COc1cc2c3c(c1)-c1c(sn(-c4cc(OC)ccc4OC)c1=S)C(C)(C)N3C(=O)C2=O	-10%	7.1µM*	4%	19%	?	-5%
COc1ccc(S(=O)(=O)Nc2ccc3c(c2)C(=O)N([C@@H](C)CO)C[C@H](C)[C@H](CN(C)S(=O)(=O)c2ccc(F)cc2)O3)cc1	/	/	-33%	21%	/	-11%
CN(Cc1ccccc1)C(=O)c1cc2cc(F)ccc2[nH]1	9%	-16%	-8%	51%	20%	/
COc1ccc(CCN(Cc2cc3ccc(C)cc3n3nnnc23)C(C)=O)cc1OC	9%	5%	11µM*	-7%	-15%	/
COc1ccc(/C=N/n2c(C3CCCCC3)n[nH]c2=S)c(OC)c1	-19%	?	40µM*	-8%	14µM*	/
COc1cccc(C(=O)Nc2nnc(-c3cccs3)s2)c1	-15%	-4%	3%	9%	10µM*	/
O=C(Nc1ccccc1N1CCCC1)c1ccc([N+](=O)[O-])o1	-18%	32µM*	?	-15%	3%[12.7 µM]	/
COc1ccc(C(=O)N/N=C/c2c[nH]c3ccccc23)cc1	17%	-20%	-7%	59%	30%	-3%
COc1cc(C(=O)N2c3ccccc3CCC2C)cc(OC)c1OC (stereo unspecified)	18%	7%	-27%	13%	28%[0.501 µM]	-7%[2.29 µM]
COc1ccc(NC(=O)Nc2cccc3c2O[C@H](CN(C)S(=O)(=O)c2cn(C)cn2)[C@@H](C)CN([C@H](C)CO)C3=O)cc1	/	/	14%	50%	/	-1%
CCCn1c(N)c(N(CCOC)C(=O)c2cc(-c3ccco3)nc3ccccc23)c(=O)[nH]c1=O	45µM*	?	?	14%	40µM*	/
CCOc1ccccc1-c1n[nH]c(=S)o1	-8%	?	40µM*	16%	1.8µM*	/
COc1ccc(NC(=S)Nc2cccc([N+](=O)[O-])c2)cc1	-29%	?	-21%	-14%	/	6%
CCc1nc(SCC(=O)Nc2ccccc2C)n[nH]1	17%	-4%	1%	30%	/	/
CO[C@H]1C[C@@H]2CC[C@@H](C)[C@@](O)(O2)C(=O)C(=O)N2CCCC[C@H]2C(=O)O[C@H]([C@H](C)C[C@@H]2CC[C@@H](O)[C@H](OC)C2)CC(=O)[C@H](C)C=C(C)[C@@H](O)[C@@H](OC)C(=O)[C@H](C)C[C@H](C)C=CC=CC=C1C	79µM*	-38%	/	/	?	/
Cc1ccc(CNC(=O)CCCOc2cc(=O)n(C)c3ccccc23)o1	22µM*	-7%	-28%	-2%	?	-6%
Cc1cccc2cc(CN(Cc3cccs3)Cc3nnnn3Cc3ccccc3)c(=O)[nH]c12	0%	-2%	-25%	1%	-3%[59 µM]	-2%

High-throughput results: PubChem, National Center for Advancing Translational Sciences (NCATS)
